Experiments:
Assay in all cases: log2 ratio of Biotin-Ahx-Ub-VS probe labelling (fragment/DMSO); higher = less target engagement (more negative = stronger competition), active = hit call of the paper (q ≤ 0.05, log2 ratio ≤ -1)
Conditions in all cases: compound concentration: 200 uM; treatment time: 3 h
[1] = target: USP34 (UniProt Q70CQ2)
Procedure, shortened: (§1)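 Average log2 ratios of fragment over vehicle were obtained by unpaired t-test from global-median-normalised Spectronaut label-free quantities. Proteins with ≥2 unique peptides were included. HEK293T lysate (495 µg per sample) was treated in triplicate with fragment at 200 µM or vehicle for 3 h, then with Biotin-Ahx-Ub-VS at 0.5 µM final for 1 h, and labelled DUBs were NeutrAvidin-enriched and run by diaPASEF LC-MS/MS.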

[2] = target: T1, USP36 (UniProt Q9P275)
T1 sequence (whole entry): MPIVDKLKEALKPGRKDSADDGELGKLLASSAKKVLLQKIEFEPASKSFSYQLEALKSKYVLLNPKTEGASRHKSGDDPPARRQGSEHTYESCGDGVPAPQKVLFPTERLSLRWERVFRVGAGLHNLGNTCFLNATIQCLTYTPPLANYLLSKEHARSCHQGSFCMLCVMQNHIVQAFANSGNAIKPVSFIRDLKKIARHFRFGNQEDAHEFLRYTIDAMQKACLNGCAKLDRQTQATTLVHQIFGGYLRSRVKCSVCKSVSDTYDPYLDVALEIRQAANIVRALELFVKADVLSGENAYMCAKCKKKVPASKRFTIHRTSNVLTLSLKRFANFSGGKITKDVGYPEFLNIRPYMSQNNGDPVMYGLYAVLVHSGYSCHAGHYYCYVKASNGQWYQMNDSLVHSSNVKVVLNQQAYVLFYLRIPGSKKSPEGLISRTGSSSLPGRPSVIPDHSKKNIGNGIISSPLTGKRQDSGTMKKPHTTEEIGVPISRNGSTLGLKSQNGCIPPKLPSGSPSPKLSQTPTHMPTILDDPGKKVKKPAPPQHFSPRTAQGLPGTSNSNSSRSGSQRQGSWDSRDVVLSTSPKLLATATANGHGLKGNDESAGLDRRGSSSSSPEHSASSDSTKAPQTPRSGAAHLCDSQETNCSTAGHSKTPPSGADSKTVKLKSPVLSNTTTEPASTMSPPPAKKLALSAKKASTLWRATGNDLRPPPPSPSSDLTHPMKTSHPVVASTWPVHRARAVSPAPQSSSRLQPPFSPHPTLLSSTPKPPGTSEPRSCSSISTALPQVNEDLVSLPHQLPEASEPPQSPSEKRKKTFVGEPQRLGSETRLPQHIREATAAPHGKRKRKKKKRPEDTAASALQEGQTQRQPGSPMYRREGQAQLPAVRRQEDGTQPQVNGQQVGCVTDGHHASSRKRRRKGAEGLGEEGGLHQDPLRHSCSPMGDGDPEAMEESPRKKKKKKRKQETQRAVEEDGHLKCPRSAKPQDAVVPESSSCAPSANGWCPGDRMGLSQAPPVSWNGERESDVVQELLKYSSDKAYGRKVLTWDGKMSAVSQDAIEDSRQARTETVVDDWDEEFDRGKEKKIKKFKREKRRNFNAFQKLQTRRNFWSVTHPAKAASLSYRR
Procedure, shortened: as §1

[3] = target: T2, USP38 (UniProt Q8NB14)
T2 sequence (whole entry): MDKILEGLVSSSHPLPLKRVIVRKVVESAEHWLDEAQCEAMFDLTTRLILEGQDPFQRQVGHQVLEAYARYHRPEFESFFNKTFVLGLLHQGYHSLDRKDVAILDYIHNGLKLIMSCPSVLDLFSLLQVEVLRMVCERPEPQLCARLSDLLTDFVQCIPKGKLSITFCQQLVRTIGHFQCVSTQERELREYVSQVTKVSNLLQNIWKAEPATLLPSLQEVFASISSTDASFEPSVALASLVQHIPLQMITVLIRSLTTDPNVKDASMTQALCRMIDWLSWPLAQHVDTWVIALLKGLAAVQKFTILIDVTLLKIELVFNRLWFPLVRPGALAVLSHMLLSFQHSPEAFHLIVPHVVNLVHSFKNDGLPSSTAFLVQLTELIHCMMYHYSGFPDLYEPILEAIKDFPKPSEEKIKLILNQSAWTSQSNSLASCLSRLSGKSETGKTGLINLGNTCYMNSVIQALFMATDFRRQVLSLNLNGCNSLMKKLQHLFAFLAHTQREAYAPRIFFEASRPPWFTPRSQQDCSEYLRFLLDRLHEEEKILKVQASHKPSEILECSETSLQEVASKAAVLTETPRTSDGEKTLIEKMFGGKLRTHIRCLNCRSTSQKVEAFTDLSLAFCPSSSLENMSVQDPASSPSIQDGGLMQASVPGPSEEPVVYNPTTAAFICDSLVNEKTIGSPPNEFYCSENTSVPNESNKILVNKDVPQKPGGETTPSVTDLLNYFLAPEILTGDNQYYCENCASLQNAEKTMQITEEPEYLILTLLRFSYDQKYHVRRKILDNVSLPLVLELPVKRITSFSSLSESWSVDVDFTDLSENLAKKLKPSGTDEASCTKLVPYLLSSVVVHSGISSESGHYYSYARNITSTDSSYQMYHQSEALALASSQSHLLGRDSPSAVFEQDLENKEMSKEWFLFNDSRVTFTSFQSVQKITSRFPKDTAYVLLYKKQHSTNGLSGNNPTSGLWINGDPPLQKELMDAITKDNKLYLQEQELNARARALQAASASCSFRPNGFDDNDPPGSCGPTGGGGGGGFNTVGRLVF
Procedure, shortened: as §1

[4] = target: T3, USP39 (UniProt Q53GS9)
T3 sequence (whole entry): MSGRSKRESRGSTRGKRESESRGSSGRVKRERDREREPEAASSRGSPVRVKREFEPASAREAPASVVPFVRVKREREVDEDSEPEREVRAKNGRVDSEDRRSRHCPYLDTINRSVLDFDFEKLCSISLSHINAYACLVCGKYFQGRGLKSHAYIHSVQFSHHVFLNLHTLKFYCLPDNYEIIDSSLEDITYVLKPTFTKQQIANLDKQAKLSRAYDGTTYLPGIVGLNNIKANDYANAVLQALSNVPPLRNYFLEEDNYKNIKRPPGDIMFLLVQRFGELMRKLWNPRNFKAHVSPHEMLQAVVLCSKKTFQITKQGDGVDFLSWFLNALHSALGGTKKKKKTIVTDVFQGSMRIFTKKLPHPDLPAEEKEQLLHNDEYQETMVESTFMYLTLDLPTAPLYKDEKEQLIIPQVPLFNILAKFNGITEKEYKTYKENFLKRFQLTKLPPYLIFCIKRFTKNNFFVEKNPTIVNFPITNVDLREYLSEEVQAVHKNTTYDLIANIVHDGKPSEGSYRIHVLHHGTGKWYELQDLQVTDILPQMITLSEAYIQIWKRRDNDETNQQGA
Procedure, shortened: as §1

[5] = target: T4, USP4 (UniProt Q13107)
T4 sequence (whole entry): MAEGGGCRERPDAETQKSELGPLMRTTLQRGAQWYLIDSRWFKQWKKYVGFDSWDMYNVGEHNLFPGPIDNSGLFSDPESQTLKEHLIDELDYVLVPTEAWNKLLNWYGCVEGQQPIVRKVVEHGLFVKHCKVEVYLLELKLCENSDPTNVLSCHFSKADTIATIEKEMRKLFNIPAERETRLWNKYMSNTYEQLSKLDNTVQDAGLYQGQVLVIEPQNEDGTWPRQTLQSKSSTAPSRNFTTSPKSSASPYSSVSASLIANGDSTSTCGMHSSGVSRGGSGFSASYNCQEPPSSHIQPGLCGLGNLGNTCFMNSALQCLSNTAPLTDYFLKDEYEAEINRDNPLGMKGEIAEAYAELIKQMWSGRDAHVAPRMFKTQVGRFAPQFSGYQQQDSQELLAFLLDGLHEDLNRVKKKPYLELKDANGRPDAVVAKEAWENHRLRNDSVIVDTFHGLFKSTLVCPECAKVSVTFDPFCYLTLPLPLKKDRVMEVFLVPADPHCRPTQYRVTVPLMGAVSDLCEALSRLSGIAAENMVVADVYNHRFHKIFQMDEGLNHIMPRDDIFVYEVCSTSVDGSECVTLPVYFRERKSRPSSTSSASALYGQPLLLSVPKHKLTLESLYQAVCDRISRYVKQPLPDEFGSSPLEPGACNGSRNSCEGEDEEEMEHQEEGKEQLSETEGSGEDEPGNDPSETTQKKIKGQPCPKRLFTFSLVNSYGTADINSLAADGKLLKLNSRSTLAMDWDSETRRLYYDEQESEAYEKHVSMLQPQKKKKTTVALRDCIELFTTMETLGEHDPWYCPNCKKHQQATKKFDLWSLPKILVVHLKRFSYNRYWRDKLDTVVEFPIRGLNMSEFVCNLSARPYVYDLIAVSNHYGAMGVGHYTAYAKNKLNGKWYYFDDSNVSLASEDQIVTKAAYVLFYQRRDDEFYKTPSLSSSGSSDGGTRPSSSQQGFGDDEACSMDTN
Procedure, shortened: as §1

Measured: log2 ratio of Biotin-Ahx-Ub-VS probe labelling

Chain of USP34 (Q70CQ2 whole entry, the tested form may be a part): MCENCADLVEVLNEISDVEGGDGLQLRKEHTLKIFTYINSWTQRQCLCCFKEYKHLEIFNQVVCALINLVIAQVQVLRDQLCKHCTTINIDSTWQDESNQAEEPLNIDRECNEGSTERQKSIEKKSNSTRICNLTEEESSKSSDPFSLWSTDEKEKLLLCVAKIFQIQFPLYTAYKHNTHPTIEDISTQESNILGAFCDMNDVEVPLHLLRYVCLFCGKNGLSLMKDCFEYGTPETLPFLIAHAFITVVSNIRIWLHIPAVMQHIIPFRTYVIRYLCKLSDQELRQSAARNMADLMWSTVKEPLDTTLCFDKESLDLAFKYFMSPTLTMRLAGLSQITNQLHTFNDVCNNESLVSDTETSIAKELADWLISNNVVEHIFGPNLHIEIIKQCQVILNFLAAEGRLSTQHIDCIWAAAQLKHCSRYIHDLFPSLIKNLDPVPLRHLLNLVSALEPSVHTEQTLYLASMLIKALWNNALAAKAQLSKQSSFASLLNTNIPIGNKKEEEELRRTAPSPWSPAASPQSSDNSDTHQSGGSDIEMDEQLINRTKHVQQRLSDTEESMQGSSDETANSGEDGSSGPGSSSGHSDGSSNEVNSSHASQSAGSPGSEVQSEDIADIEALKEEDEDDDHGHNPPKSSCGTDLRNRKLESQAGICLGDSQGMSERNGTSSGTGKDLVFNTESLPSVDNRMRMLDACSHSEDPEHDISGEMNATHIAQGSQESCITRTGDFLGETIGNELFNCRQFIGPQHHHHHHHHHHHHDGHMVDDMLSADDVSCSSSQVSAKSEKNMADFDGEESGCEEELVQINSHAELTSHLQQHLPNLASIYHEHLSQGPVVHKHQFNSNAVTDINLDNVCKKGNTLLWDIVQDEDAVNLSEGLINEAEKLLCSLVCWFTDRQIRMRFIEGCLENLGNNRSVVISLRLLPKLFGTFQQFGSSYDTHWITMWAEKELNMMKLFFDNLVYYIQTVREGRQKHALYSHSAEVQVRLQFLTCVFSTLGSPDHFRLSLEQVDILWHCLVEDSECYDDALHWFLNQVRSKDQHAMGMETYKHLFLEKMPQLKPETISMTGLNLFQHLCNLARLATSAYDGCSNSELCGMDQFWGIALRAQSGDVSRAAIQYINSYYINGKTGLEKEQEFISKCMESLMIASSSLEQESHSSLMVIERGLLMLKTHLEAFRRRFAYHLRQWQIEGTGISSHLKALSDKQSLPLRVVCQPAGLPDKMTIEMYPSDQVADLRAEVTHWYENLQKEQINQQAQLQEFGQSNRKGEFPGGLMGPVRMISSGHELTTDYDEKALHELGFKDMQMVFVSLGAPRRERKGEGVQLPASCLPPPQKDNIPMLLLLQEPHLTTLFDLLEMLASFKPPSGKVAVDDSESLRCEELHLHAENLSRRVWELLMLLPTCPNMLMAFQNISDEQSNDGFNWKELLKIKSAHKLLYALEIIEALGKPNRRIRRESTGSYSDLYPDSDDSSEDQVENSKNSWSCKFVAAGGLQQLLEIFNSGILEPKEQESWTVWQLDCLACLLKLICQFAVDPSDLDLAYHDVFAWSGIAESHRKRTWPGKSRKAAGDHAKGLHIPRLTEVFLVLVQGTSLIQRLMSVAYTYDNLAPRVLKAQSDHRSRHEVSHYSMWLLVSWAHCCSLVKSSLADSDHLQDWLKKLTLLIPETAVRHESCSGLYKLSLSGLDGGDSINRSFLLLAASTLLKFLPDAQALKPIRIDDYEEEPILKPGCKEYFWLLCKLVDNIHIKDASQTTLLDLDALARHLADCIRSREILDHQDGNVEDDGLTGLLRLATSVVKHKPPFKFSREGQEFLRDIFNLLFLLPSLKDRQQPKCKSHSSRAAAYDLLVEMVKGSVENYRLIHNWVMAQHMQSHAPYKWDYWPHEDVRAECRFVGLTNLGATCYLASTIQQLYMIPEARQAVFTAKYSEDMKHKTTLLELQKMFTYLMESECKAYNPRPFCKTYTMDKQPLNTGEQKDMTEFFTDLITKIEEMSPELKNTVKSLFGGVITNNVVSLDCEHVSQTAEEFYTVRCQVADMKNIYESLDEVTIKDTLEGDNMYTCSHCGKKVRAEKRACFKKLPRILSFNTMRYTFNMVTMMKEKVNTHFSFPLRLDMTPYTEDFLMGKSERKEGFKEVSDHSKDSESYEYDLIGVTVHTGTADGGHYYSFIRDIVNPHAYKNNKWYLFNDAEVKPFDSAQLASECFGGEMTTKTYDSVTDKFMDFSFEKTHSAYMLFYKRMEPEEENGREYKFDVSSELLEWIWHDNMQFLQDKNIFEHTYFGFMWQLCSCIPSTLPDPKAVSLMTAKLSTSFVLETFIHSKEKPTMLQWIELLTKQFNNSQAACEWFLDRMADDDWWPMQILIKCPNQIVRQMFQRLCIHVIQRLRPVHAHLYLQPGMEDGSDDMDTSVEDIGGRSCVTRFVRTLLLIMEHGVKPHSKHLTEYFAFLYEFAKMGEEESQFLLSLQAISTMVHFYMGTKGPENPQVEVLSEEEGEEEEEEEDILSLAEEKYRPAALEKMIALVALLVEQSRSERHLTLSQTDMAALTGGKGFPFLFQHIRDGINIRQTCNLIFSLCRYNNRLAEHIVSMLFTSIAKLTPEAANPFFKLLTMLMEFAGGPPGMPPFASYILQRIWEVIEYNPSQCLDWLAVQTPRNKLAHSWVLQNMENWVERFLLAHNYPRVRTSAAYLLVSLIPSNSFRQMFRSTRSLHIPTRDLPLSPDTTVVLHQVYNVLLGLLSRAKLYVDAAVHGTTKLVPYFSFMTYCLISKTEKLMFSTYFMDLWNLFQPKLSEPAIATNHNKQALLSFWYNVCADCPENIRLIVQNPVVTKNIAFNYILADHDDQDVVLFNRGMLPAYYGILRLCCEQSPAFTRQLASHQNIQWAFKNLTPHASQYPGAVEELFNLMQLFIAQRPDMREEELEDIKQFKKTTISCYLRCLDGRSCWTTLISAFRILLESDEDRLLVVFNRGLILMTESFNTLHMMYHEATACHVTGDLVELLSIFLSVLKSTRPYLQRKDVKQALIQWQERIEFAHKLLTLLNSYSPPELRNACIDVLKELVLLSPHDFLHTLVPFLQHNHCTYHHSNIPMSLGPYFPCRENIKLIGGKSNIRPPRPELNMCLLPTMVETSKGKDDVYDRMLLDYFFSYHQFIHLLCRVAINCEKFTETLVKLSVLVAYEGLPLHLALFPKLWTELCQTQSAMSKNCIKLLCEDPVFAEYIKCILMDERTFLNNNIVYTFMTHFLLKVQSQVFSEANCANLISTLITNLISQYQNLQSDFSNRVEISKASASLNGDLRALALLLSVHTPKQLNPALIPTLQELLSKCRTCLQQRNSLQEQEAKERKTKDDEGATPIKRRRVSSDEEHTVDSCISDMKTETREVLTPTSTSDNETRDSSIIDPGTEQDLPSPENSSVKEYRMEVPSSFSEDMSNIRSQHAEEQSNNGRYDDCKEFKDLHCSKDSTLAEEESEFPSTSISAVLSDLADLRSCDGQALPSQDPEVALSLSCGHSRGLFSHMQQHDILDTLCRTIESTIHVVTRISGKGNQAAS

O=C(CCl)N1CCOC(c2cccc(F)c2)C1 (stereo not given)
inactive: [1] -0.575 | [2] -0.337 | [3] -0.131 | [4] -0.0268 | [5] -0.344
